From PubChem BioAssay (NCATS) come the findings set out here.

A short description of experiment [1]: AP1 Signaling Pathway (AID 357; active = well fitted curve in either direction with a large enough effect, not every such curve was filed as active;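 note: ME-180 reporter cells stimulated with EGF at its EC50 level; % is set by controls: 0 for no effect and ±100 for the full control effect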). The method in brief:
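Modulation of EGF-driven AP-1 transcription was assessed with a beta-lactamase reporter in ME-180 cells. Compound and EC50 EGF were co-incubated 5 hours at 37 °C before 2.5-hour CCF4 loading at room temperature and dual-emission reading.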

For experiment [2], the target named is Cytochrome P450 1A2 (Homo sapiens) (UniProt P05177). In words: p450-cyp1a2 (AID 410; calls by dose curve; note: potency is the fitted concentration of half-maximal effect). The method in brief: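 Human CYP1A2 (20nM) demethylated Luciferin-ME at its Km (100uM) in 100mM KPO4. After 10 min compound preincubation, NADPH regeneration ran the reaction 60 min at room temperature. Luciferin was read by luminescence, normalized to 57 uM furafylline.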

A short description of experiment [3]: NFAT Signaling Pathway (AID 444; active = well fitted curve in either direction with a large enough effect, not every such curve was filed as active;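 note: carbachol stimulus at about its EC50 of 1 µM final; % is set by controls: 0 for no effect and ±100 for the full control effect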). Particulars: Jurkat NFAT-bla M1, carbachol, beta-lactamase ratio, 5 h; at 17.2 µM (top of the series) unless noted. The method in brief: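 Jurkat cells with NFAT-driven β-lactamase reporter and co-expressed M1 receptor, stimulated with carbachol (final 1 uM, ~EC50), compound titration, 5 h at 37 °C. CCF4 loaded 1 h at RT; 460/530 nm ratio gave %activity and AC50.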

Experiment [4] in a line: Stat Signaling Pathway (AID 446; active = well fitted curve in either direction with a large enough effect, not every such curve was filed as active;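 note: ME-180 cervical cancer cells given 40 pM IL-6 alongside compound; SIE-controlled beta-lactamase reporter measured as 460/530 nm FRET emission ratio; % is set by controls: 0 for no effect and ±100 for the full control effect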). The method in brief: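 Reporter line: ME-180 cervical carcinoma, SIE-beta-lactamase. Treatment: compound with 40 pM IL-6, 5 hrs, 37 C, in low-serum OPTI-MEM with 10 mM HEPES pH 7.3. Detection: 460/530 nm fluorescence.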
Experiment [5] has as its target Mitogen-activated protein kinase 10 (Mus musculus) (UniProt Q61831). Description: JNK3 AlphaScreen Assay (AID 530; active = well fitted curve in either direction with a large enough effect, not every such curve was filed as active;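 note: kinase came from lysate of stimulated human HepG2 cells; signal reports phosphorylation of biotinylated GST-cJun 1-79 at Ser73 with 10 µM ATP; % is set by controls: 0 for no effect and ±100 for the full control effect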). The method in brief:
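qHTS format: compounds tested as titrations against IL-1beta/TNF-alpha-activated HepG2 lysate JNK3 with biotin-GST-cJun substrate and 10 uM ATP at room temperature. Loss of anti-phospho-cJun AlphaScreen signal indicates inhibition.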

Experiment [6] has as its target 3',5'-cyclic-AMP phosphodiesterase 4B (Homo sapiens) (UniProt Q07343). In words: qHTS Assay for Inhibitors of PDE-IV (AID 607; active = well fitted activation curve with a large enough effect in the main read-out, with a control signal flat, not every such curve was filed as active; note: % of control where 0% means no effect). The method in brief: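 Cell-based read-out of cAMP via a modified cyclic nucleotide-gated channel and membrane potential dye (535/590 nm) in HEK293 cells expressing PDE4 endogenously. Compounds tested up to 22.9 uM final; 100 uM RO 20-1724 reference.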

The nature of experiment [7]: qHTS Assay for Lipid Storage Modulators (AID 1519; calls by dose curve). Particulars: Drosophila S3 cells, BODIPY lipid droplet/cell ratio, laser cytometry, cells loaded with oleic acid; for activity change, negative = inhibition: at 25.7 µM (top of the series). The method in brief:
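Cells seeded at 5,000 per well were treated with compounds over a concentration series and loaded with oleic acid (400 uM, as added). Lipid droplet fluorescence (488 nm excitation, 500-530 nm channel) was read by laser-scanning cytometry and normalized to 20 uM Triacsin C.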

Experiment [8] addresses ATP-dependent 6-phosphofructokinase (Trypanosoma brucei brucei) (UniProt O15648). In words: qHTS Assay to Find Inhibitors of T. brucei phosphofructokinase: hit validation (AID 492961). Note: % is set by controls: 0 for no effect and ±100 for the full control effect. The method in brief:
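Luminescence from ADP-Glo reports ADP generated as T. brucei PFK (1.25 nM) phosphorylates 0.5 mM fructose-6-phosphate using 0.1 mM ATP. Reactions ran 45 min at room temperature, pH 8.0.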

Experiment [9] concerns the target Ubiquitin carboxyl-terminal hydrolase 1 (Homo sapiens) (UniProt O94782). Description: Inhibitors of USP1/UAF1: Pilot qHTS (AID 504865).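 Note: rhodamine fluorescence freed from ubiquitin-rhodamine substrate followed over time; top concentration of the series differs between compounds; % is set by controls: 0 for no effect and ±100 for the full control effect; nearly all actives have a fitted effect of over 35% in size.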 The method in brief:
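USP1/UAF1 complex (1nM) preincubated with compound 15 min at room temperature, then Ub-Rho substrate (150nM final) added. Fluorescence read kinetically at 480/540 nm, 6 reads every 60 seconds. Buffer: 50mM HEPES pH 7.8, 0.5mM EDTA, 0.1 mg/ml BSA, 1mM TCEP, 0.01% Tween-20.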

In experiment [10] the target is Luciferin 4-monooxygenase (Photinus pyralis) (UniProt P08659). In words: Biochemical firefly luciferase enzyme assay for NPC (AID 624030).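 Note: purified P. pyralis luciferase at 10 nM with luciferin and ATP substrate; 0% = DMSO and -100% = full luciferase inhibition by PTC124 control; nearly all actives have a fitted effect of over 70% in size.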 The method in brief: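 Purified P. pyralis luciferase at 10 nM in 50 mM Tris Acetate (final), luminescence read within 5 minutes of enzyme addition to compounds. Activity normalised to PTC124 versus DMSO; concentration-response curves classed by r2, magnitude and activity.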

Experiment [11] is described as follows: qHTS profiling for inhibitors of Plasmodium falciparum proliferation (AID 504749).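 For activity, negative = inhibition: 0% = DMSO vehicle and full inhibition = artemisinin control.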 For all read-outs here: nearly all actives have a fitted effect of over 60% in size. Note: potency is the fitted concentration of half-maximal effect. Particulars: P. falciparum in erythrocytes, SYBR Green DNA, 72 h; for activity, negative = inhibition: at 12.8 µM (top of the series). The method in brief: (§1)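 Readout was DNA-dye fluorescence from lysed cultures, ex 485/em 535 nm. Parasitized red cells had grown 72 h with compound; data scaled between 0.29 uM artemisinin and DMSO wells and corrected using vehicle-only plates.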

The next experiment has as its system 3D7. The experiment is described as above. Particulars: P. falciparum in erythrocytes, SYBR Green DNA, 72 h; series mostly up to 12.8 µM. The method in brief:
as §1

Another experiment deals with C2A. The experiment is described as above. Particulars: P. falciparum in erythrocytes, SYBR Green DNA, 72 h; series mostly up to 12.8 µM. The method in brief: as §1
The subject of another experiment is CP217. The experiment is described as above. Particulars: P. falciparum in erythrocytes, SYBR Green DNA, 72 h; series mostly up to 12.8 µM. The method in brief: as §1
The next experiment relates to CP250. The experiment is described as above. Particulars: P. falciparum in erythrocytes, SYBR Green DNA, 72 h; series mostly up to 12.8 µM. The method in brief:
as §1

The next experiment relates to FAB9. Described as above. Particulars: P. falciparum in erythrocytes, SYBR Green DNA, 72 h; series mostly up to 12.8 µM. The method in brief: as §1
For the next experiment, the system named is JCK. The description is as above. Particulars: P. falciparum in erythrocytes, SYBR Green DNA, 72 h; series mostly up to 12.8 µM. The method in brief:
as §1

A further experiment deals with PC49. The description is as above. Particulars: P. falciparum in erythrocytes, SYBR Green DNA, 72 h; series mostly up to 12.8 µM. The method in brief:
as §1

The target in experiment [12] is Glucocorticoid receptor (Homo sapiens) (UniProt P04150). In words: GR-EFC Redistribution (AID 451; calls by dose curve; note: potency is the fitted concentration of half-maximal effect). Particulars: CHO-K1 GR-EFC translocation, beta-gal luminescence, 2 h. The method in brief: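 CHO-K1 cells expressing nuclear EA and GR-ED fragments of b-gal; compounds titrated up to 46 uM final, 2 h at 37 C. GR nuclear translocation read as complemented b-gal luminescence after 1 h RT detection.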

[13] abbreviates: measured here: cell count channel max response.
The mark [14] stands for this setting: measured here: lipid channel max response.

Structures are written as SMILES. Records with an inconclusive call do not appear. Calls of active or inactive are those of the source. Unless noted, calls come from the whole dose curve; as a rule, active = well fitted curve in the direction sought with a large enough effect; inconclusive = small, poorly fitted or top-dose-only effect, or another doubt; inactive = no such curve, though single readings can be large; an effect the other way counts as inactive or inconclusive. Bounds are passed on as bounds.

Sequence of Ubiquitin carboxyl-terminal hydrolase 1 (Homo sapiens) (O94782 whole entry, looked up): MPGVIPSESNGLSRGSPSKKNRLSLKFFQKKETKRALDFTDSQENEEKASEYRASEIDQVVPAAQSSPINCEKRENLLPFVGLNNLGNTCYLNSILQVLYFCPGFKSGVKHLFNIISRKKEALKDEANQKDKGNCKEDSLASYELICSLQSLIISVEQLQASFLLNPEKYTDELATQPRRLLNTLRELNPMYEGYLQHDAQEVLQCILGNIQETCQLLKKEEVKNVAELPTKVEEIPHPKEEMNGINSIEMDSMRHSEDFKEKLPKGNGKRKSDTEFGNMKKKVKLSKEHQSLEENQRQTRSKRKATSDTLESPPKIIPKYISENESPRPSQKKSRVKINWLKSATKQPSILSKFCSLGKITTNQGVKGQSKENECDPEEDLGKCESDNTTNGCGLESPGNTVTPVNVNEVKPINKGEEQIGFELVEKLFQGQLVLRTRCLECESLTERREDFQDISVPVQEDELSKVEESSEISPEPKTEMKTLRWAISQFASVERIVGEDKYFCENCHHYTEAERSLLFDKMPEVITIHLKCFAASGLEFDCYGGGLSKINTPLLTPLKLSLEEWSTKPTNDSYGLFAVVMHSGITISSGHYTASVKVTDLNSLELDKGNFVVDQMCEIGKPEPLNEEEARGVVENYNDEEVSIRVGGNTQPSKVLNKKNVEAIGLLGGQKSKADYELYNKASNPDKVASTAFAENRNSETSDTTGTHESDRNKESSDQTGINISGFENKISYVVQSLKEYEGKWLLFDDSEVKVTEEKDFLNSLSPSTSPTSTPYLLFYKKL
Sequence of Cytochrome P450 1A2 (Homo sapiens) (P05177 whole entry, looked up): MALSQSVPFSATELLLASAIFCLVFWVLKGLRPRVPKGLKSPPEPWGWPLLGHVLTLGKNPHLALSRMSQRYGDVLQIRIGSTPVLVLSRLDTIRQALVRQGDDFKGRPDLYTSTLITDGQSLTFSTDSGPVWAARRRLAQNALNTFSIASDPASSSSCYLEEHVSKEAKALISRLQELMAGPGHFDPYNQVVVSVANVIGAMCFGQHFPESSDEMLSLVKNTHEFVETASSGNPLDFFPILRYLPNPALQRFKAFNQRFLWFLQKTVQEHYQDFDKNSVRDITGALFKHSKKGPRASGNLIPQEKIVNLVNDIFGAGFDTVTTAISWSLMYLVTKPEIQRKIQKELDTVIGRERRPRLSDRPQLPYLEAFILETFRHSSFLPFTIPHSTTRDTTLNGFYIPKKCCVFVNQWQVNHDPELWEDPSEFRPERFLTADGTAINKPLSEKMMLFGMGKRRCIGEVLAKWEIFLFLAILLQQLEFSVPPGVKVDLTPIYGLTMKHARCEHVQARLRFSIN
Sequence of ATP-dependent 6-phosphofructokinase (Trypanosoma brucei brucei) (O15648 whole entry, looked up): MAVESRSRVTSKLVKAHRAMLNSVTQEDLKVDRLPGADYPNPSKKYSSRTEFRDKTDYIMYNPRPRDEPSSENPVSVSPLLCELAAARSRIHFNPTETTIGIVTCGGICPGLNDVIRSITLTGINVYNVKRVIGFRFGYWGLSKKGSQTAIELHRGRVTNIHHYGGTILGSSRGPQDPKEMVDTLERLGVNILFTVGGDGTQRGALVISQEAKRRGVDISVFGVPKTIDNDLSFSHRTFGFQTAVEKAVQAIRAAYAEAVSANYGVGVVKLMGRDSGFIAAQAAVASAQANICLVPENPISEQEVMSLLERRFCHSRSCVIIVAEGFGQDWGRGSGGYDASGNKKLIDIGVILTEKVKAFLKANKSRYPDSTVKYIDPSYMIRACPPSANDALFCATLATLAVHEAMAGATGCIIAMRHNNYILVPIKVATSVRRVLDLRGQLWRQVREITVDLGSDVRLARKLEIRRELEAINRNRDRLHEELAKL
Sequence of 3',5'-cyclic-AMP phosphodiesterase 4B (Homo sapiens) (Q07343 whole entry, looked up): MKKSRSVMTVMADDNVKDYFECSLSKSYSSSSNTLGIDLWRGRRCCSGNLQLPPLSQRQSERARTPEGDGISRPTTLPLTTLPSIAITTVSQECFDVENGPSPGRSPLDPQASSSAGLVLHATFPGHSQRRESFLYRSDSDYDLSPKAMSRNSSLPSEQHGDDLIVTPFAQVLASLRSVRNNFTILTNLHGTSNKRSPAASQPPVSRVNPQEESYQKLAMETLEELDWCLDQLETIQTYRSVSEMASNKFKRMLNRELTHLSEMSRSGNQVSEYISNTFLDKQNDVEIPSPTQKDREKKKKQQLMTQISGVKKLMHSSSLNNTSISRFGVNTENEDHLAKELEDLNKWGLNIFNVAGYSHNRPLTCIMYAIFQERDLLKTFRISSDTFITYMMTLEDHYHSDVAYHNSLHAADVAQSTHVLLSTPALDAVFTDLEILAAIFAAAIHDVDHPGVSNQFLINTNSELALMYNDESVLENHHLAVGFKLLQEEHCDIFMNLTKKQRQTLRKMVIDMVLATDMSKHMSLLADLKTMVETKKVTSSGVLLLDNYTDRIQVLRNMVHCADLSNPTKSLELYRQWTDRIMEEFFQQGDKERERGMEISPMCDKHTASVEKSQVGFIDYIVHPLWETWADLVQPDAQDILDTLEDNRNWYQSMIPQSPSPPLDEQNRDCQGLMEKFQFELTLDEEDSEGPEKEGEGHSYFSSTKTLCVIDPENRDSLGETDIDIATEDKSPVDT
Sequence of Luciferin 4-monooxygenase (Photinus pyralis) (P08659 whole entry, looked up): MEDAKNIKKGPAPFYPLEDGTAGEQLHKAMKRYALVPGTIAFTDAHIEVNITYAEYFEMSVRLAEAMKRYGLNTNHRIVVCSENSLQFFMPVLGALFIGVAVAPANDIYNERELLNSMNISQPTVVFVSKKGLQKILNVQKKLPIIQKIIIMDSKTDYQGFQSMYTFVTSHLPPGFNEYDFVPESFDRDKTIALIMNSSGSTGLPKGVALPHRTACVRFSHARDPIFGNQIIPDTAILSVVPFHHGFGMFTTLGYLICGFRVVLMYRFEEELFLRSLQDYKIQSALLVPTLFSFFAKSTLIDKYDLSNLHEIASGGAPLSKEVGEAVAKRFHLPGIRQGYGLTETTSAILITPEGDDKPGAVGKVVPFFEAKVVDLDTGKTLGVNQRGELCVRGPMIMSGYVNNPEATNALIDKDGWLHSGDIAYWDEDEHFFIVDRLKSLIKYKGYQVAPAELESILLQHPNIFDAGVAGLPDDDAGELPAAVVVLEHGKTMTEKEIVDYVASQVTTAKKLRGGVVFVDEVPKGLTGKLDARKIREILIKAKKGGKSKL
Sequence of Glucocorticoid receptor (Homo sapiens) (P04150 whole entry, looked up, the tested form may be a part): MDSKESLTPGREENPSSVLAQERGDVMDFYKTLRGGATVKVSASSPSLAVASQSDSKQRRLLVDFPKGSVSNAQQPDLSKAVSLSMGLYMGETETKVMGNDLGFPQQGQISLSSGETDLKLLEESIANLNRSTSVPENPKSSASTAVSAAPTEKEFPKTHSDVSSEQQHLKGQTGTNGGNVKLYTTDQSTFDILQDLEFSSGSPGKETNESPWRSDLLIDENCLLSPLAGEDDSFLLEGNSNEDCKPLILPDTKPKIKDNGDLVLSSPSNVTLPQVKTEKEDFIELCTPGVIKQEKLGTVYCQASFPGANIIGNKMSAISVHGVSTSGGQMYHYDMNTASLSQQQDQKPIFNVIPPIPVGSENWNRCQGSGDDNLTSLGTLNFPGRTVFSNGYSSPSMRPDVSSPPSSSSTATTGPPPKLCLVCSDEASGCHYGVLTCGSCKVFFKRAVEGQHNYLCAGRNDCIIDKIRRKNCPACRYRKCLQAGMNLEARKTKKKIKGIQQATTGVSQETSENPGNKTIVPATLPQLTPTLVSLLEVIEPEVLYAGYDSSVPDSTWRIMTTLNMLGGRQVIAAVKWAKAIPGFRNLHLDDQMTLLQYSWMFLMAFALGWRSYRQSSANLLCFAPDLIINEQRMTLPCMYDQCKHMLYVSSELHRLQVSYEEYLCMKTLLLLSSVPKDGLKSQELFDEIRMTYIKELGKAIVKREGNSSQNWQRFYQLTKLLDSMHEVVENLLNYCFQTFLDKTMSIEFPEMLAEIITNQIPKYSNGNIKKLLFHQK

As for `NS(=O)(=O)c1cc2c(cc1Cl)N[C@@H](C(Cl)Cl)NS2(=O)=O`, the molecule was classed as inactive in [1], in experiment [4], in [6] and in experiment [8]. Moreover, the Potency entry (in experiment [2]; in experiment [5]; in [9]; in experiment [10]; in the experiment with 3D7; with C2A) was “inactive” each time. Besides, the Potency entry with CP217, with CP250, with FAB9, with JCK and in the experiment with PC49 was “inactive” in each case. Besides, the activity change, negative = inhibition in [3] was -8.61% (inactive); in experiment [7] it was -2.63% (inactive). In addition, the max response in experiment [7] (setting [13]) and in [7] (setting [14]) was -19.9% throughout. Further, the activity, negative = inhibition is -8.3% (inactive) in experiment [11] (parasite line A) and 4.19% (inactive) in [11] (parasite line B).

As for `C[C@@]12C=CC(=O)C=C1CC[C@@H]1[C@@H]2[C@H](O)C[C@]2(C)[C@@H]1CC[C@]2(O)C(=O)CO`, the outcome in experiment [1], in experiment [4] and in experiment [6] was inactive. Moreover, the Potency result in [2] and in [9] was “inactive” in each case. The values for the activity change, negative = inhibition in [3] and in experiment [7] were -7.95% (inactive) and -5.21% (inactive), respectively. For the same molecule, the max response in experiment [7] (setting [13]) is 2.46%; in experiment [7] (setting [14]) it was -3.94%.

Regarding `Cc1ccc(S(=O)(=O)NC(=O)NN2C[C@H]3CCC[C@@H]3C2)cc1`, the call in [1], in experiment [4], in experiment [6] and in [8] was inactive. The Potency result (in [2]; in experiment [5]; in experiment [10]; with 3D7; with C2A; in the experiment with CP217) was “inactive” each time. The Potency entry in the experiment on CP250, in the experiment on FAB9, in the experiment with JCK and in the experiment on PC49 was “inactive” throughout. Besides, the activity change, negative = inhibition is -2% (inactive) in experiment [3] and 2.69% (inactive) in experiment [7]. The max response in experiment [7] (setting [13]) was found to be 5.52%; in experiment [7] (setting [14]) it was 8.97%. The activity, negative = inhibition in experiment [11] (parasite line A) was -0.0473% (inactive); in experiment [11] (parasite line B), 12.1% (inactive).

Take `Cc1c(C)c2c(c(C)c1O)CC[C@@](C)(C(=O)O)O2`: the result in experiment [1], in experiment [4] and in [6] was inactive. In addition, the Potency in experiment [2] is 20 µM (active); in experiment [12] it was > 20.6 µM (inactive). The activity change, negative = inhibition is 9.85% (inactive) in experiment [3] and 0.436% (inactive) in experiment [7]. The results for the max response in [7] (setting [13]) and in experiment [7] (setting [14]) were -15.9% and -17.6%, respectively. Also, in experiment [9], the Potency result was “inactive”.

Take `NS(=O)(=O)c1cc2c(cc1C(F)(F)F)N[C@H](Cc1ccccc1)NS2(=O)=O`: the outcome in experiment [1], in [4], in experiment [6] and in experiment [8] was inactive. Also, the Potency in [2] is 15.8 µM (active). Moreover, the activity change, negative = inhibition was 17.7% (inactive) in [3] and 1.42% (inactive) in experiment [7]. In addition, the Potency result (in [5]; in [10]; in the experiment on 3D7; in the experiment with C2A; with CP217; in the experiment with CP250) was “inactive” throughout. Besides, the Potency entry with FAB9, with JCK and in the experiment on PC49 was “inactive” each time. Besides, the max response is -8.69% in experiment [7] (setting [13]) and -8.81% in experiment [7] (setting [14]). For the same molecule, the activity, negative = inhibition in [11] (parasite line A) is -1.91% (inactive).

Turning to `CCC[C@@H]1O[C@@H]2C[C@@H]3[C@H]4CCC5=CC(=O)C=C[C@@]5(C)[C@H]4[C@H](O)C[C@@]3(C)[C@@]2(C(=O)CO)O1`, the outcome in experiment [1], in experiment [6] and in [8] was inactive. Further, the Potency entry in [2], in experiment [5], in [9] and in experiment [10] was “inactive” throughout. The activity change, negative = inhibition in experiment [3] is -1.55% (inactive); in experiment [7], -3% (inactive). For the same molecule, the max response is 4.44% in experiment [7] (setting [13]) and -2.78% in experiment [7] (setting [14]). In addition, the Potency was 11.2 µM (active) in experiment [11] (parasite line A); 11.2 µM (active) in experiment [11] (parasite line B); 7.94 µM (active) in the experiment with 3D7; 10 µM (active) in the experiment on CP217; 11.2 µM (active) in the experiment with CP250.
